Inconclusive results are not listed. Entries that show only a call come without a potency. Active and inactive are the calls of the source. Calls follow the shape of the dose curve; as a rule, active = well fitted inhibition curve with a large enough effect; inconclusive = small, poorly fitted or top-dose-only effect; inactive = flat fitted curve, though single readings scatter.
How the values were obtained:
Assay in all cases: qHTS profiling for inhibitors of Plasmodium falciparum proliferation (AID 504749); also: nearly all actives have a fitted effect of over 60% in size
Details in all cases: P. falciparum in erythrocytes, SYBR Green DNA, 72 h; series mostly up to 28.7 µM
[1] = test system: CP262
Procedure, shortened: (§1)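 SYBR Green fluorescence of parasite DNA, read after lysis and overnight dark incubation, measured growth over 72 h in erythrocyte culture at 0.3% parasitemia and 2.5% hematocrit. Data normalised to DMSO and 0.29 uM artemisinin, with plate-drift correction.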

[2] = test system: CP266
Procedure, shortened: as §1

[3] = test system: CP305
Procedure, shortened: as §1

[4] = test system: CP315
Procedure, shortened: as §1

[5] = test system: CP329
Procedure, shortened: as §1

[6] = test system: DFO2036
Procedure, shortened: as §1

[7] = test system: Dd2
Procedure, shortened: as §1

[8] = test system: ECU
Procedure, shortened: as §1

[9] = test system: FAB9
Procedure, shortened: as §1

[10] = test system: CP268
Procedure, shortened: as §1

[11] = test system: CP269
Procedure, shortened: as §1

[12] = test system: CP286
Procedure, shortened: as §1

[13] = test system: CP291
Procedure, shortened: as §1

[14] = test system: CP297
Procedure, shortened: as §1

[15] = test system: CP325
Procedure, shortened: as §1

[16] = test system: CP335
Procedure, shortened: as §1

[17] = test system: DIV30
Procedure, shortened: as §1

[18] = test system: CP265
Procedure, shortened: as §1

[19] = test system: DIV14
Procedure, shortened: as §1

[20] = test system: DIV17
Procedure, shortened: as §1
Potency is read from the fitted curve at half-maximal effect.

Compound | Potency [1] | Potency [2] | Potency [3] | Potency [4] | Potency [5] | Potency [6] | Potency [7] | Potency [8] | Potency [9] | Potency [10] | Potency [11] | Potency [12] | Potency [13] | Potency [14] | Potency [15] | Potency [16] | Potency [17] | Potency [18] | Potency [19] | Potency [20]
CCN(CCCc1ccccc1)CCCc1ccccc1 | inactive | inactive | inactive | inactive | inactive | inactive | 3160 nM (active) | inactive | inactive | – | – | – | – | – | – | – | – | – | – | –
CC(=O)OCC(=O)[C@@]1(OC(C)=O)[C@@H](C)C[C@H]2[C@@H]3C[C@H](F)C4=CC(=O)C=C[C@]4(C)[C@@]3(F)[C@@H](O)C[C@@]21C | inactive | inactive | inactive | inactive | inactive | inactive | inactive | inactive | inactive | inactive | inactive | inactive | inactive | inactive | inactive | inactive | inactive | – | – | –
Cc1c(F)c(N2CCNC(C)C2)cc2c1c(=O)c(C(=O)O)cn2C1CC1 (configuration not stated) | inactive | – | inactive | inactive | inactive | inactive | inactive | inactive | inactive | inactive | inactive | inactive | inactive | inactive | inactive | inactive | inactive | inactive | inactive | inactive
CCN(CC)CCNC(=O)COc1ccc(Cl)cc1 | inactive | inactive | inactive | inactive | inactive | – | 12600 nM (active) | – | inactive | inactive | inactive | – | inactive | – | inactive | inactive | inactive | – | – | –
CCCN1CCCC[C@H]1C(=O)Nc1c(C)cccc1C | inactive | inactive | – | inactive | inactive | inactive | – | inactive | inactive | – | inactive | inactive | inactive | – | – | – | inactive | – | – | –
CCCOC(C(=O)OC1CCN(C)CC1)(c1ccccc1)c1ccccc1 | inactive | inactive | – | inactive | inactive | inactive | 12600 nM (active) | 10000 nM (active) | inactive | – | – | – | – | inactive | – | – | – | – | 7570 nM (active) | 7570 nM (active)
NC(=NCCCCCCN=C(N)/N=C(\N)Nc1ccc(Cl)cc1)/N=C(\N)Nc1ccc(Cl)cc1 | 1510 nM (active) | 3790 nM (active) | 1200 nM (active) | 1070 nM (active) | 1690 nM (active) | 1780 nM (active) | 2000 nM (active) | 2240 nM (active) | 2000 nM (active) | 1510 nM (active) | 1200 nM (active) | 398 nM (active) | 1350 nM (active) | 2130 nM (active) | 1900 nM (active) | 1690 nM (active) | 1510 nM (active) | – | 1070 nM (active) | 1070 nM (active)
CCOC(=O)/C=C(C)/C=C/C=C(C)/C=C/c1c(C)cc(OC)c(C)c1C | inactive | inactive | inactive | inactive | inactive | – | – | – | inactive | inactive | inactive | – | inactive | inactive | inactive | – | inactive | – | inactive | –
Cc1c(C)n(Cc2ccccc2)c2ccc(C(=O)OCCN(C)C)cc12 | inactive | – | inactive | inactive | inactive | inactive | inactive | inactive | inactive | inactive | inactive | inactive | inactive | inactive | inactive | inactive | inactive | inactive | inactive | inactive
CNCCC(Oc1ccccc1C)c1ccccc1 (configuration not stated) | inactive | – | – | inactive | – | inactive | 7080 nM (active) | inactive | inactive | – | inactive | inactive | inactive | inactive | inactive | inactive | – | – | 6010 nM (active) | 6750 nM (active)
CCCCCCCCCCOCC(O)CN (configuration not stated) | inactive | inactive | – | inactive | inactive | inactive | 12600 nM (active) | – | inactive | – | inactive | – | – | – | – | – | – | – | 10700 nM (active) | –
CN(C)CCCOc1nn(Cc2ccccc2)c2ccccc12 | inactive | inactive | inactive | inactive | inactive | inactive | – | inactive | inactive | – | inactive | inactive | – | inactive | inactive | – | inactive | – | – | –

Source: PubChem BioAssay (NCATS)
